KCNQ2 pot: enhances the rat KCNQ2 potassium channel | B-score at 10 µM | AID 2239 | CHO-K1 KCNQ2, FluxOR thallium flux fluorescence; hits give high values | 0.54% of 310,000 active;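 active means fluorescence ratio B-score at least 3 SD of library B-scores, with initial fluorescence B-score within 3 of them, cut at about 5.3 in these data; same plate scores as AID 2156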;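 further: B-score of peak minus minimum over baseline fluorescence ratio after K+ and Tl+ stimulus; positive B-score means potentiation of KCNQ2 with more thallium influx and brighter signal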
KCNQ2 inh: KCNQ2 (rat) channel inhibition; 1.1% of 310,000 active; B-score at 10 µM; O88943; CHO-K1 KCNQ2, FluxOR thallium flux, 20 min; hits give low values; AID 2156;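 active means fluorescence ratio B-score at most minus 3 library SDs, with starting brightness B-score within 2 library SDs, cut at about -5.5 in these data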
Kir21 confirm: confirmation of mouse Kir2.1 potassium channel inhibitors. shares compounds with KCNQ2 pot. Kir2.1-expressing cells, FluxOR thallium flux fluorescence; hits give low values. Tl flux remaining, % of negative control (hits give low values), % at 10 µM. 41% of 2,300 active. AID 2032;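 active means Primary-screen hit whose thallium flux fell at least 3 control SD below untreated wells in both duplicates, with normal baseline fluorescence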;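 further: 0% = blank wells without stimulus and 100% = stimulated no-compound controls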
HEK293 ctr: alters thallium flux in parental HEK293 cells, Kir2.1 counter-screen. shares compounds with KCNQ2 pot. FluxOR thallium flux fluorescence; 0% = unstimulated blank wells. FluxOR signal as % of negative control (100 = no effect), % at 10 µM. 19% of 2,300 active. AID 2105;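 active means dye signal at least 3 control SD above or below untreated wells in both duplicates, raw fluorescence within 3, either direction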;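 further: percent is based on the flux ratio of peak minus minimum fluorescence over baseline F0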
CHO-K1 Tl ctr: parental CHO-K1 activity in KCNQ2 potentiator counter-screen. activity increase over 3SD of controls, % at 10 µM. parental CHO-K1 cells, FluxOR thallium flux fluorescence; zero = vehicle mean+3SD, 100% = vehicle-minus-blank window. 43% of 1,200 active. shares compounds with KCNQ2 pot. AID 2282;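 active means signal rise of at least 3 SD above the untreated control mean, in both duplicate wells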;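 further: counter screen of KCNQ2 potentiator hits so any rise reflects channel-independent effects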
KCNQ1 pot spec: tests whether KCNQ2 potentiators also act on human KCNQ1; shares compounds with KCNQ2 pot; CHO KCNQ1 stable, FluxOR thallium flux fluorescence; beyond 3SD, as % of vehicle-control signal; activation over 3SD threshold, % at 10 µM; 28% of 1,200 active; AID 2283;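 active means fluorescence ratio rise of at least 3 SD of vehicle wells above their mean, in both replicate wells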;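 further: 0% = vehicle mean plus 3 SD and 100% = vehicle minus unstimulated blank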
Target sequence (P51787 whole entry, looked up): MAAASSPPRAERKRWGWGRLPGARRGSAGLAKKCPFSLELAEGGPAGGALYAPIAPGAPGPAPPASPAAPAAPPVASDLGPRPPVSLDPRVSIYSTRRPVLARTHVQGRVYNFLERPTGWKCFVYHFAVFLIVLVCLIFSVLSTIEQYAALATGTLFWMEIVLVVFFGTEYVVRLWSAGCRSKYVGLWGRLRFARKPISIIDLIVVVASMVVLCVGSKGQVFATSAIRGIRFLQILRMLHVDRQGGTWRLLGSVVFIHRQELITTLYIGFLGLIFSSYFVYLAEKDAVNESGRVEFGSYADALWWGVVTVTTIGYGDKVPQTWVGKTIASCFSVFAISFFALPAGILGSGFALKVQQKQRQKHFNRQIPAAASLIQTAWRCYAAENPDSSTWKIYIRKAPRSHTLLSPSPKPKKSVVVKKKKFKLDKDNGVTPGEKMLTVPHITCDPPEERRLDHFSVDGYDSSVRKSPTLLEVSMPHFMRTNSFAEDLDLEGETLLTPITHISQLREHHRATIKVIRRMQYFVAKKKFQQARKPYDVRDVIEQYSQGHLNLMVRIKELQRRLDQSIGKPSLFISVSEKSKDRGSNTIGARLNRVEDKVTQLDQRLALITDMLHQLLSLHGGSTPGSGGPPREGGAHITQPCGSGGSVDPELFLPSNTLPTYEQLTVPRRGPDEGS
KCNQ2 pot conf: rat KCNQ2 channel potentiator confirmation; shares compounds with KCNQ2 pot; CHO-KCNQ2 cells, FluxOR thallium flux fluorescence; potentiation, less the hit threshold, % at 10 µM; 68% of 1,200 active; AID 2287;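 active means fluorescence ratio rising 3 SD or more over the vehicle control mean in both replicates, plus primary screen hit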;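 further: peak minus minimum thallium fluorescence divided by baseline after K/Tl stimulus; 0% = vehicle mean plus 3 SD and 100% = vehicle minus unstimulated blank difference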
Kir2-1 sel: tests whether KCNQ2 potentiators also affect mouse Kir2.1 | shares compounds with KCNQ2 pot | HEK293 Kir2.1, FluxOR thallium flux fluorescence | activity over 3SD threshold, % at 10 µM | 2% of 1,200 active;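 active means fluorescence ratio rise of at least 3 SD above the vehicle-control mean, seen in both replicates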;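 further: 0% = vehicle mean plus 3 SD and 100% = vehicle minus no-stimulus blank window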
KCNQ2 W236L pot: potentiates the retigabine-insensitive rat KCNQ2 W236L mutant channel | current increase over 3SD of negative controls (%), hits give high values, % at 25 µM | AID 2558 | CHO KCNQ2-W236L, automated patch clamp current | 10% of 940 active | shares compounds with KCNQ2 pot;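 active means current increase at least 3 SD of the untreated controls above them in both duplicate recordings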
* marks the source's active call; other numbers are inactive results; i = inactive; . = no result given. In the library only some 1.6% were active in any assay of this set; here they are far more common.

SMILES | KCNQ2 pot | KCNQ2 inh | Kir21 confirm | HEK293 ctr | others
S=c1[nH]c(-c2ccccc2)cs1 | 11.2* | i | i | 147.0%* | CHO-K1 Tl ctr=9.5*;KCNQ1 pot spec=-15.0;KCNQ2 pot conf=65.7*;Kir2-1 sel=-39.1;KCNQ2 W236L pot=i
c1ccc(-n2cnnc2SCc2cn3ccsc3n2)cc1 | . | i | . | .
O=C(/C=C/c1ccc(F)cc1)Nc1cc(S(=O)(=O)N2CCOCC2)ccc1N1CCCC1 | . | i | . | .
COc1cccc(/C=N/NC(=O)c2c(-c3ccccc3)noc2C)c1O | . | i | . | .
CC(C)(C)OC(=O)NCCc1nnc(SCc2ccccc2)o1 | . | i | 45.0%* | 77.0%*
Cc1ccccc1OCCSc1nnc(C)n1-c1ccccc1 | . | i | 46.0%* | i
O=C(CCN1CCc2ccccc2C(c2ccccc2)C1)c1ccc2c(c1)OCCO2 (configuration not stated) | . | i | . | .
O=[N+]([O-])c1cccnc1S(=O)(=O)c1ccccc1 | . | i | . | .
COc1ccc(C(=O)N/C(=C\c2ccco2)C(=O)NCCN2CCOCC2)cc1 | 0.18 | i | . | .
CCN(CC)C(=O)CN1CCC(c2nc3cc(C)c(C)cc3[nH]2)CC1 | . | i | . | .
O=C(c1c[nH]c(C(=O)C(Cl)(Cl)Cl)c1)c1ccc(F)cc1Cl | 6.62* | i | i | i | CHO-K1 Tl ctr=-4.5;KCNQ1 pot spec=-20.0;KCNQ2 pot conf=4.6*;Kir2-1 sel=-40.1;KCNQ2 W236L pot=i
O=C(OCc1ccccn1)c1ccc(COc2ccc3ccccc3c2)o1 | 5.41* | i | i | i | CHO-K1 Tl ctr=-13.9;KCNQ1 pot spec=-7.5;KCNQ2 pot conf=-19.2;Kir2-1 sel=-21.9
Cc1cccc(/C=C/c2onc(C)c2S(=O)(=O)N2CCC(C(=O)N3CCC(C)CC3)CC2)c1 | . | i | . | .
Cc1ccc(CN2CCCN(Cc3cc(C)ccc3C)S2(=O)=O)cc1 | 7.33* | i | i | i | CHO-K1 Tl ctr=-26.0;KCNQ1 pot spec=-20.2;KCNQ2 pot conf=-22.1;Kir2-1 sel=-27.1
CC(C)OC(=O)c1c(NS(=O)(=O)c2ccccc2)sc2c1CCCC2 | 2.2 | i | i | i
Nc1ccccc1SCc1ccccc1Cl | . | i | . | .
CN1CCN(CC(=O)N2c3ccccc3C(C)(c3ccccc3)CC2(C)C)CC1 (configuration not stated) | . | i | 58.5%* | i
CN(Cc1cccnc1)Cc1c(C(=O)N2CCc3ccccc3C2)nc2ccc(Cl)cn12 | . | i | . | .
O=C(Nn1c(-c2ccccc2)nc2ccccc2c1=O)c1ccco1 | 0.08 | i | . | .
CCOC(=O)c1c(N)sc2c1CCC(C)C2 (configuration not stated) | 0.04 | i | . | .
COc1ccc2nc(NCc3ccccc3)[nH]c2c1 | 0.44 | i | . | .
Cc1ccc(Cc2cnc(N3C(=N)SC(C)C3=O)s2)cc1 (configuration not stated) | 0.46 | i | . | .
CSCc1ccc(C(=O)N2CCCC(Nc3ccc(F)cc3)C2)o1 (configuration not stated) | . | i | 50.5%* | i
CC1=NOC(=O)/C1=C/c1ccc(O)cc1 | 1.87 | i | . | .
O=C(CC12CCC(CC1)C2)NCc1ccc2c(c1)OCO2 | 10.9* | i | i | i | CHO-K1 Tl ctr=95.6*;KCNQ1 pot spec=-13.2;KCNQ2 pot conf=43.7*;Kir2-1 sel=-26.1;KCNQ2 W236L pot=i
SMILES | KCNQ2 pot | KCNQ2 inh | Kir21 confirm | HEK293 ctr | others
CC1(CC(=O)N/N=C/c2cc([N+](=O)[O-])c(O)cc2O)OCCO1 | . | i | . | .
C=CCn1c(SCC(=O)NCc2ccccc2)nnc1-c1ccccc1O | . | i | . | .
c1ccc(-c2ncc(CN3CCN(c4ccccn4)CC3)[nH]2)cc1 | 0.84 | i | . | .
Oc1c(Cl)cc(Cl)cc1C=Nc1ccc2c(c1)OCCO2 | 8.53* | i | i | i | CHO-K1 Tl ctr=92.0*;KCNQ1 pot spec=-1.4;KCNQ2 pot conf=-1.3;Kir2-1 sel=-22.3;KCNQ2 W236L pot=i
Cc1ccc(CN2CCC(C(=O)Nc3cccc(-c4cccc(F)c4)c3)CC2)o1 | . | i | . | .
CSC1=C(C#N)C(CC(C)C)C(C(C)=O)=C(C)N1 (configuration not stated) | 1.25 | i | 72.5%* | i
O=C(NC1CCC(C(=O)O)CC1)OCc1ccccc1 (configuration not stated) | 0.05 | i | . | .
COc1ccc(C)cc1NS(=O)(=O)c1ccc(NS(=O)(=O)c2ccc(NC(C)=O)cc2)cc1 | 0.06 | i | . | .
CCOc1cc(C)c(Cl)cc1S(=O)(=O)NCc1ccc2c(c1)OCO2 | . | i | 68.0%* | i
O=C(O)c1cccc(CSc2n[nH]c(-c3ccc(Cl)cc3Cl)n2)c1 | 3.99 | i | . | .
COc1cc(CC(=O)Nc2ccc3c(c2)CCC3)cc(OC)c1OC | 0.88 | i | . | .
COc1ccc(NC(=O)C(Cl)=C(Cl)Cl)cn1 | . | i | . | .
CN1C(=O)/C(=N\OC(=O)c2cccc3ccccc23)c2ccccc21 | 5.36* | i | i | i | CHO-K1 Tl ctr=-16.3;KCNQ1 pot spec=-11.8;KCNQ2 pot conf=-19.1;Kir2-1 sel=-35.5
O=C(/C=C/c1ccc(-c2ccccc2[N+](=O)[O-])o1)c1ccc(F)cc1 | . | i | . | .
COc1ccc(C(=O)Nc2cccc(C)c2)cc1S(=O)(=O)N1CCOCC1 | 0.04 | i | . | .
Cc1ccc(-c2nnc(N3CCC(C)CC3)c3ccccc23)cc1 | . | i | . | .
C/C(=N\NC(=O)c1cccc(Br)c1)c1ccccn1 | 7.69* | i | i | i | CHO-K1 Tl ctr=-18.6;KCNQ1 pot spec=-10.9;KCNQ2 pot conf=-23.3;Kir2-1 sel=-36.0
C#CCN(C(=O)c1ccc(OC2CCN(Cc3ccccn3)CC2)cc1)C1CCCCC1 | 0.43 | i | . | .
Cc1ccc2cc(/C=C(\C#N)C(N)=O)c(N3CCCCC3)nc2c1 | . | i | . | .
CCc1ccc(CNC(=O)C2CCN(S(=O)(=O)N3CCC(C)CC3)CC2)cc1 | 6.89* | i | i | i | CHO-K1 Tl ctr=-13.7;KCNQ1 pot spec=-6.7;KCNQ2 pot conf=-7.5;Kir2-1 sel=-27.8
CCC(C)(C)NC(=O)c1ccc2c(c1)OCCO2 | 0.04 | i | . | .
Cc1ccc(S(=O)(=O)NCCC(=O)N2CCC(Cc3ccccc3)CC2)cc1 | 5.32* | i | i | i | CHO-K1 Tl ctr=12.9*;KCNQ1 pot spec=-22.1;KCNQ2 pot conf=-18.9;Kir2-1 sel=-35.2;KCNQ2 W236L pot=i
COc1cccc(CN(C)C(=O)c2ccc(N3CCCC3)c([N+](=O)[O-])c2)c1 | 1.08 | i | . | .
